Experimental data taken from ChEMBL document CHEMBL4513148, “CO-ADD screening of Stellenbosch University (South Africa) compounds”.
Measured potencies and affinities stand elsewhere.

Key:
Staphylococcus aureus = details: Concentration 32 ug.mL-1; ASSAY_TEST Inhibition of Bacterial Growth; detection method Absorption (OD600); MEDIA CAMHB; plate type 384well; NBS; CORNING #3640; time 18 hr
Escherichia coli = details: Concentration 32 ug.mL-1; ASSAY_TEST Inhibition of Bacterial Growth; detection method Absorption (OD600); MEDIA CAMHB; plate type 384well; NBS; CORNING #3640; time 18 hr

SMILES	Inhibition (Staphylococcus aureus)	Inhibition (Escherichia coli)
CC(C)(CO)[C@H](O)C(=O)NCCCc1cn(C[C@H]2O[C@@H](n3ccc(N)nc3=O)[C@H](O)[C@@H]2O)nn1	12.15%	-9.07%
CC(C)(CO)[C@H](O)C(=O)NCCC(=O)NCc1cn(C[C@H]2O[C@@H](n3ccc(N)nc3=O)[C@H](O)[C@@H]2O)nn1	2.11%	-13.27%
CC(C)(CO)C(O)C(=O)NCCCOP(=O)(O)OCC1OC(n2ccc(N)nc2=O)C(O)C1O (stereo unspecified)	-4.3%	-11.28%
CCCCCCNNC(=O)CCNC(=O)[C@H](O)C(C)(C)CO	13.79%	-4.33%
CC(C)(CO)[C@H](O)C(=O)NCCC(=O)OCc1cn(C[C@H]2O[C@@H](n3ccc(N)nc3=O)[C@H](O)[C@@H]2O)nn1	8.97%	-9.8%
CC(C)(COP(=O)(O)O)[C@@H](O)C(=O)NCCC(=O)NCCc1ccccc1	15.25%	-8.26%
CC(CC(=O)NCCc1ccccc1)NC(=O)[C@H](O)C(C)(C)CO (stereo partly specified)	13.65%	-6.39%
CCCCCCCNS(=O)(=O)CCNC(=O)[C@H](O)C(C)(C)CO	15.67%	-4.61%
CCCCCCCNC(=O)CCNC(=O)C(O)C(C)(C)C (stereo unspecified)	18.01%	-4.21%
C#CCNC(=O)[C@H](O)C(C)(C)CO	0.74%	3.62%
CC(C)(CO)[C@H](O)C(=O)NCc1cn(C[C@H]2O[C@@H](n3ccc(N)nc3=O)[C@H](O)[C@@H]2O)nn1	13.05%	-11.94%
CC(C)(CO)[C@@H](O)C(=O)N/C=C/C(=O)NCCc1ccccc1	31.24%	-5.06%
CC(C)(CO)[C@@H](O)C(=O)NCCC(=O)NNCc1ccccc1	15.8%	-5.42%
CC(C)(CN)C(O)C(=O)NCCC(=O)NCCc1ccccc1 (stereo unspecified)	10.68%	-6.66%
CC(C)(CO)[C@@H](O)C(=O)NCCC(=S)NCCc1ccccc1	10.96%	-8.24%
CC(C)(C)C(O)C(=O)NCCC(=O)NCCc1ccccc1 (stereo unspecified)	10.92%	-6.19%
CCCCCCCNC(=S)CCNC(=O)[C@H](O)C(C)(C)CO	14.7%	-4.19%
CC(C)(CO)[C@H](O)C(=O)NCCc1cn(C[C@H]2O[C@@H](n3ccc(N)nc3=O)[C@H](O)[C@@H]2O)nn1	-0.66%	-7.3%
